Active and inactive are the calls of the source. The calls were made as follows: active = hit-call score of the fitted dose curve at least 0.9, where 1 is the maximum; inactive = score below 0.9.
Tests used:
Conditions in all cases: mRNA level, 48 h; actives raise or lower the signal
[1] = read-out: growth arrest and DNA damage 45 (GADD45B), GADD45B (gene 4616); assay: LTEA_HepaRG_GADD45B: Life Technologies and Expression Analysis (LTEA) Assay for growth arrest and DNA damage 45 (GADD45B) using HepaRG (AID 2283461)
Procedure, shortened: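 HepaRG, ~100,000 cells/well, 48 h plating; serum-free induction medium; cpd 100 uM top, half-log x8, 0.5% DMSO, duplicate, 48 h; lysis in RLT, RNA isolation, qRT-PCR; norm ACTB/GAPDH/POLR2A; bidirectional fit vs DMSO.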

[2] = read-out: ABC Transporter (ABCC3), ABCC3 (gene 8714); assay: LTEA_HepaRG_ABCC3: Life Technologies and Expression Analysis (LTEA) Assay for ABC Transporter (ABCC3) using HepaRG (AID 2283462)
Procedure, shortened: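 Human HepaRG, 48 h dosing, 8-pt half-log series from 100 uM, 0.5% DMSO vehicle, duplicates. ABCC3 mRNA by TaqMan qRT-PCR, housekeeping-normalized; bidirectional curve fit vs DMSO.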

[3] = read-out: ABC Transporter (ABCB11), ABCB11 (gene 8647); assay: LTEA_HepaRG_ABCB11: Life Technologies and Expression Analysis (LTEA) Assay for ABC Transporter (ABCB11) using HepaRG (AID 2283463)
Procedure, shortened: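 Differentiated human HepaRG cells were exposed for 48 h in serum-free induction medium to eight half-log concentrations up to 100 uM in 0.5% DMSO. ABCB11 mRNA was quantified by qRT-PCR, normalized to ACTB, GAPDH and POLR2A, and fitted bidirectionally versus DMSO.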

[4] = read-out: ABC Transporter (ABCC2), ABCC2 (gene 1244); assay: LTEA_HepaRG_ABCC2: Life Technologies and Expression Analysis (LTEA) Assay for ABC Transporter (ABCC2) using HepaRG (AID 2283464)
Procedure, shortened: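 HepaRG, 48 h post-plating; serum-free induction medium; cpd 8-pt, 100 uM top, half-log, 0.5% DMSO, duplicate, 48 h. Readout: ABCC2 mRNA by qRT-PCR, norm. ACTB/GAPDH/POLR2A. Bidirectional fit vs DMSO baseline.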

[5] = read-out: Broad substrate specificity ATP-binding cassette transporter ABCG2 (Homo sapiens) (UniProt Q9UNQ0); assay: LTEA_HepaRG_ABCG2: Life Technologies and Expression Analysis (LTEA) Assay for ABC Transporter (ABCG2) using HepaRG (AID 2283465)
Procedure, shortened: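 Differentiated HepaRG cells in serum-free induction medium were exposed for 48 h, in duplicate, to eight half-log concentrations up to 100 uM in 0.5% DMSO. ABCG2 mRNA was measured by TaqMan qRT-PCR, normalized to ACTB, GAPDH and POLR2A, and fitted bidirectionally versus DMSO.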

[6] = read-out: ATP-citrate lyase (ACLY), ACLY (gene 47); assay: LTEA_HepaRG_ACLY: Life Technologies and Expression Analysis (LTEA) Assay for ATP-citrate lyase (ACLY) using HepaRG (AID 2283466)
Procedure, shortened: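 Differentiated human HepaRG cells in serum-free induction medium exposed 48 h, in duplicate, to eight half-log concentrations from 100 uM top in 0.5% DMSO; ACLY mRNA measured by qRT-PCR, normalized to ACTB, GAPDH, POLR2A, fitted bidirectionally versus DMSO.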

[7] = read-out: Peroxisomal acyl-coenzyme A oxidase 1 (ACOX1) gene, ACOX1 (gene 51); assay: LTEA_HepaRG_ACOX1: Life Technologies and Expression Analysis (LTEA) Assay for Peroxisomal acyl-coenzyme A oxidase 1 (ACOX1) gene using HepaRG (AID 2283467)
Procedure, shortened: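 Differentiated human HepaRG cells were exposed in duplicate for 48 h in serum-free induction medium to eight half-log concentrations up to 100 uM in 0.5% DMSO. ACOX1 mRNA was then quantified by TaqMan qRT-PCR, normalized to ACTB, GAPDH and POLR2A.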

[8] = read-out: Alkaline Phosphatase, Placental (ALPP) gene, ALPP (gene 250); assay: LTEA_HepaRG_ALPP: Life Technologies and Expression Analysis (LTEA) Assay for Alkaline Phosphatase, Placental (ALPP) gene using HepaRG (AID 2283468)
Procedure, shortened: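 HepaRG, 48 h plating then 48 h dosing, serum-free induction medium, 0.5% DMSO. 8 conc, half-log, max 100 uM, duplicates. Endpoint: ALPP transcript by qRT-PCR, housekeeping-normalized; gain or loss fitted vs DMSO.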

[9] = read-out: Bcl-2 (BAD) gene, BAD (gene 572); assay: LTEA_HepaRG_BAD: Life Technologies and Expression Analysis (LTEA) Assay for Bcl-2 (BAD) gene using HepaRG (AID 2283469)
Procedure, shortened: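 Differentiated human HepaRG cells in serum-free induction medium were exposed in duplicate for 48 h to eight concentrations (top 100 uM, half-log steps, 0.5% DMSO). BAD mRNA was quantified by qRT-PCR normalised to ACTB, GAPDH and POLR2A, with bidirectional fitting versus DMSO.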

[10] = read-out: adenosine kinase (ADK) gene, ADK (gene 132); assay: LTEA_HepaRG_ADK: Life Technologies and Expression Analysis (LTEA) Assay for adenosine kinase (ADK) gene using HepaRG (AID 2283471)
Procedure, shortened: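 Read-out is ADK transcript level measured by qRT-PCR and normalised to three housekeeping genes. Cells are human HepaRG, dosed for 48 h at up to 100 uM in 0.5% DMSO. Gain or loss of signal is fitted against DMSO controls.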

[11] = read-out: Alpha-fetoprotein (AFP) gene, AFP (gene 174); assay: LTEA_HepaRG_AFP: Life Technologies and Expression Analysis (LTEA) Assay for Alpha-fetoprotein (AFP) gene using HepaRG (AID 2283472)
Procedure, shortened: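 Differentiated human HepaRG cells exposed 48 h in serum-free induction medium, 8-point half-log series from 100 uM in 0.5% DMSO, duplicate. AFP mRNA by qRT-PCR, normalized to ACTB, GAPDH, POLR2A; bidirectional fit vs DMSO.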

BCL2L11 (gene 10018) = assay: LTEA_HepaRG_BCL2L11: Life Technologies and Expression Analysis (LTEA) Assay for Bcl-2 (BCL2L11) gene using HepaRG (AID 2283473)
Procedure, shortened: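 Read-out is BCL2L11 transcript level by qRT-PCR, normalized to three housekeeping genes and fitted bidirectionally against 0.5% DMSO vehicle. HepaRG cells received chemicals for 48 h in serum-free induction medium, 100 uM down in half-log dilutions.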

[12] = read-out: Apolipoprotein A-V (APOA5) gene, APOA5 (gene 116519); assay: LTEA_HepaRG_APOA5: Life Technologies and Expression Analysis (LTEA) Assay for Apolipoprotein A-V (APOA5) gene using HepaRG (AID 2283474)
Procedure, shortened: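 Readout is APOA5 transcript level by qRT-PCR on Fluidigm dynamic arrays, normalized to three housekeeping genes. HepaRG cultures received chemicals for 48 h at up to 100 uM (half-log steps, 0.5% DMSO), with gain or loss scored relative to DMSO.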

[13] = read-out: Apoptosis regulator Bcl-2 (Homo sapiens) (UniProt P10415); assay: LTEA_HepaRG_BCL2: Life Technologies and Expression Analysis (LTEA) Assay for Bcl-2 gene using HepaRG (AID 2283475)
Procedure, shortened: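 Differentiated human HepaRG cells in serum-free induction medium exposed 48 h, in duplicate, to 8-point half-log series from 100 uM in 0.5% DMSO. BCL2 mRNA by qRT-PCR (TaqMan/Fluidigm), normalized to ACTB, GAPDH, POLR2A; bidirectional fit against DMSO.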

[14] = read-out: Bcl-2 (BID) gene, BID (gene 637); assay: LTEA_HepaRG_BID: Life Technologies and Expression Analysis (LTEA) Assay for Bcl-2 (BID) gene using HepaRG (AID 2283476)
Procedure, shortened: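 Gene expression by qRT-PCR in HepaRG cells after 48 h exposure, duplicate wells, eight half-log concentrations topping at 100 uM in 0.5% DMSO. Normalized to ACTB, GAPDH, POLR2A; bidirectional fitting relative to DMSO.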

Caspase-3 (Homo sapiens) = Caspase-3 (Homo sapiens) (UniProt P42574); assay: LTEA_HepaRG_CASP3: Life Technologies and Expression Analysis (LTEA) Assay for cysteine-aspartic acid protease (CASP3) using HepaRG (AID 2283477)
Sequence of Caspase-3 (Homo sapiens) (P42574 whole entry, looked up): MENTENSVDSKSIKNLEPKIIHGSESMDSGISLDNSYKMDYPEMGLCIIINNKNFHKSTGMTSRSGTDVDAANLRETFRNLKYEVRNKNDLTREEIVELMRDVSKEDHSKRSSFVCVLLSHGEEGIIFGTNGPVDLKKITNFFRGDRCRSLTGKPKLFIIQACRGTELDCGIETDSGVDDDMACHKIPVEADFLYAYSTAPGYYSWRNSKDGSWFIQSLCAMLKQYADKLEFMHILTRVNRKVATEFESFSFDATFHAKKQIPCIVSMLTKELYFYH
Procedure, shortened: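 Read-out is CASP3 mRNA level by TaqMan qRT-PCR in human HepaRG cells after 48 h chemical exposure. Eight half-log concentrations topping at 100 uM were tested in 0.5% DMSO; gain or loss was fitted relative to DMSO.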

[15] = read-out: Cytochrome P450 (CYP24A1), CYP24A1 (gene 1591); assay: LTEA_HepaRG_CYP24A1: Life Technologies and Expression Analysis (LTEA) Assay for Cytochrome P450 (CYP24A1) using HepaRG (AID 2283478)
Procedure, shortened: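 HepaRG, 48 h chemical exposure, 8-pt half-log CRC from 100 uM, 0.5% DMSO vehicle, duplicates. Endpoint: CYP24A1 mRNA by Fluidigm TaqMan qRT-PCR, normalized ACTB/GAPDH/POLR2A; gain/loss fit vs DMSO.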

[16] = read-out: Cytochrome P450 (CYP1A2), CYP1A2 (gene 1544); assay: LTEA_HepaRG_CYP1A2: Life Technologies and Expression Analysis (LTEA) Assay for Cytochrome P450 (CYP1A2) using HepaRG (AID 2283479)
Procedure, shortened: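 CYP1A2 transcript induction or loss, quantified by Fluidigm qRT-PCR against three housekeeping genes, was fitted bidirectionally against 0.5% DMSO controls. Human HepaRG cells received eight half-log concentrations from 100 uM over 48 h.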

[17] = read-out: cysteine-aspartic acid protease (CASP8), CASP8 (gene 841); assay: LTEA_HepaRG_CASP8: Life Technologies and Expression Analysis (LTEA) Assay for cysteine-aspartic acid protease (CASP8) using HepaRG (AID 2283480)
Procedure, shortened: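 Differentiated human HepaRG cells, plated 48 h then switched to serum-free induction medium, were exposed in duplicate for 48 h to 8 half-log concentrations up to 100 uM in 0.5% DMSO. CASP8 mRNA was quantified by qRT-PCR, normalized to ACTB/GAPDH/POLR2A.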

[18] = read-out: Bcl-2 (BAX) gene, BAX (gene 581); assay: LTEA_HepaRG_BAX: Life Technologies and Expression Analysis (LTEA) Assay for Bcl-2 (BAX) gene using HepaRG (AID 2283470)
Procedure, shortened: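 Differentiated HepaRG cells exposed 48 h in serum-free induction medium, eight half-log concentrations from 100 uM, in duplicate, 0.5% DMSO vehicle. BAX mRNA by TaqMan qRT-PCR, normalised to ACTB, GAPDH and POLR2A.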

Measured: AC50

Sequence of Apoptosis regulator Bcl-2 (Homo sapiens) (P10415 whole entry, looked up): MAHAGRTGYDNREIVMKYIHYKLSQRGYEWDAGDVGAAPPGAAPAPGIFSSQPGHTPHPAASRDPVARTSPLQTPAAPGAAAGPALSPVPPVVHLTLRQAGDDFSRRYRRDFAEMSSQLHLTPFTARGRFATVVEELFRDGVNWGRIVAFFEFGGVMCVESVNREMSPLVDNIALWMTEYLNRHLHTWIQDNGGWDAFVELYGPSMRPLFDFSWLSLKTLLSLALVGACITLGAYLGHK
Sequence of Broad substrate specificity ATP-binding cassette transporter ABCG2 (Homo sapiens) (Q9UNQ0 whole entry, looked up): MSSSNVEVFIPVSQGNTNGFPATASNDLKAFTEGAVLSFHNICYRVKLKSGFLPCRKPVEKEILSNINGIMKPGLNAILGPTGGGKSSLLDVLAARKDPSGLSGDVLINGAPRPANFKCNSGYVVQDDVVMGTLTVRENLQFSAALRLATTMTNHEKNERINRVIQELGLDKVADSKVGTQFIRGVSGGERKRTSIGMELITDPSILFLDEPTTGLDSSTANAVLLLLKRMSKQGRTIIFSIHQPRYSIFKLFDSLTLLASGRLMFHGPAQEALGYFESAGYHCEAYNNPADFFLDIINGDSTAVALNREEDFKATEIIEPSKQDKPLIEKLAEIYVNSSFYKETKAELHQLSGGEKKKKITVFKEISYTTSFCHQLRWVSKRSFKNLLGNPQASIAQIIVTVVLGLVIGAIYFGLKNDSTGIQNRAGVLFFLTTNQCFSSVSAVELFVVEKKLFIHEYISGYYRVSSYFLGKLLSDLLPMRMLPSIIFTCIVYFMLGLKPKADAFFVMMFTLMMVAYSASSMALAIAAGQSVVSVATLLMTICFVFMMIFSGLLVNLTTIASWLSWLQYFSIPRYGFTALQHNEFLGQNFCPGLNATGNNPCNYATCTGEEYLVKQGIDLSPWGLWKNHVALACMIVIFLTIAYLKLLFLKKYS

O=C(O)CCCCC(=O)O
not listed: [18]
inactive: all other assays above

Cc1cccc(C)c1O
not listed: [12] | [14]
inactive: all other assays above

Cc1cc(=O)[nH]c(=S)[nH]1
active: [16] 50 µM
not listed: [12] | [14] | [18]
inactive: all other assays above

CCCCCCCCCCCCCCCC
active: [16] 50 µM
not listed: [6] | [14]
inactive: all other assays above

Nc1ccc(S(=O)(=O)c2ccc(N)cc2)cc1
active: [15] 12.7 µM
inactive: all other assays above

Cc1nc(C)nc(N2C[C@@H](C)N(c3ccnc([C@@H](C)O)n3)[C@@H](C)C2)n1
not listed: [6] | [12]
inactive: all other assays above

CN[C@H]1CC[C@@H](c2ccc(Cl)c(Cl)c2)c2ccc(S(N)(=O)=O)cc21
active: [1] 80.4 µM | [2] 12.6 µM | [3] 15.8 µM | [4] 63.5 µM | [6] 63.6 µM | [7] 12.2 µM | [8] 5.79 µM | [11] 23.8 µM
not listed: [14] | [18]
inactive: all other assays above

From PubChem BioAssay (EPA / NIEHS)
